Source: PubChem BioAssay (NCATS)
Results filed as inconclusive are left out. Calls of active or inactive are those of the source. Unless noted, the call rests on the fitted dose curve; in most records, active means well fitted curve in the direction sought with a large enough effect; inconclusive means small, poorly fitted or top-dose-only effect, or another doubt; inactive means no such curve, though single readings can be large; an effect the other way counts as inactive or inconclusive.

How the values were obtained:
[1] = qHTS for differential inhibitors of proliferation of Plasmodium falciparum line 7G8 (AID 1815);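 further: parasite growth measured after three days of incubation; plate controls were vehicle wells for no effect and reference inhibitor wells for full effect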
[2] = qHTS for differential inhibitors of proliferation of Plasmodium falciparum line 3D7 (AID 1876);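 further: parasite growth measured after three days of culture; 0% = vehicle wells and -100% = reference inhibitor wells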
[3] = qHTS for differential inhibitors of proliferation of Plasmodium falciparum line D10 (AID 1877);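 further: parasites grown with compound for 72 h before DNA staining; plate controls were vehicle wells for no effect and reference inhibitor wells for full effect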
[4] = qHTS for differential inhibitors of proliferation of Plasmodium falciparum line Dd2 (AID 1882); settings: Potency: Plasmodium falciparum Dd2 proliferation inhibition;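 further: series mostly up to about 29 µM; plate controls were DMSO vehicle for no effect and 0.29 µM artemisinin for full effect; nearly all actives have a fitted effect of over 65% in size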
Procedure, shortened: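 SYBR Green DNA fluorescence (ex 485, em 535 nm) after overnight lysis quantifies parasite growth; compound exposure lasted 72 h at 37 C on infected red cells at 2.5% hematocrit, 0.3% parasitemia (final). Artemisinin 0.29 uM and vehicle wells define normalization.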

[5] = qHTS for differential inhibitors of proliferation of Plasmodium falciparum line HB3 (AID 1886); settings: Potency: Plasmodium falciparum HB3 proliferation inhibition;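 further: parasites grown with compound for 72 h before SYBR Green readout; plate controls were vehicle for no effect and reference inhibitor for full effect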
[6] = qHTS Assay for Modulators of Human Peripheral Myelin Protein 22 (PMP22) Expression/Activity (AID 1967; active means well fitted curve in the direction sought with a large enough effect in the signal ratio; the % refers to the signal ratio;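 further: 0% = untreated cells and 100% end not stated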)
Procedure, shortened: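 MSC80 mouse Schwann cells stably carrying Pmp22 promoter–green click beetle luciferase plus EF-alpha–red luciferase control were dosed for 24h at 37 °C. Dual-colour luminescence was filter-overlap corrected; %Activity came from green/red ratio versus untreated cells.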

[7] = molecular target: Ferritin light chain (Equus caballus) (UniProt P02791); assay: qHTS Validation Assay for Identification of Novel General Anesthetics (AID 2323); further: series mostly up to about 77 µM; on the % scale 0 is the no-effect control and ±100 the full control effect
Procedure, shortened: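 Competitive displacement of profluorescent 1-aminoanthracene (1-AMA, 50% saturated solution in PBS) from 10 uM horse-spleen apoferritin. Compounds incubated 10 min at room temperature; fluorescence read at 380 nm excitation/535 nm emission, normalized to free 1-AMA and complex, fitted with four-parameter Hill equation.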

[8] = molecular target: ATP-dependent DNA helicase Q1 (Homo sapiens) (UniProt P46063); assay: qHTS Validation Assay for Inhibitors of RecQ-Like Dna Helicase 1 (RECQ1) (AID 2353);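 further: plate controls were DMSO vehicle for no effect and enzyme-free control for full effect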
Procedure, shortened: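 RECQ1T1 50 nM; forked duplex (20 bp + 30-nt ss tails) 200 nM, ATP 2 mM final; pH 8.0, 2 mM MgCl2, 2.5 ug/ml poly(dI-dC); 15 min compound preincubation; discontinuous kinetic read over 2 h at RT.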

[9] = molecular target: RecQ-like DNA helicase BLM (Homo sapiens) (UniProt P54132); assay: qHTS Validation Assay for Inhibitors of Bloom's syndrome helicase (BLM) (AID 2364);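 further: plate controls were DMSO vehicle for no effect and enzyme-free control for full effect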
Procedure, shortened: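 BLM 50 nM in 25 mM Tris-HCl pH 8.0, 5 mM NaCl, 2 mM MgCl2, 1 mM DTT, 0.01% Tween-20, 2.5 ug/ml poly(dI-dC); 15 min cpd preinc, RT. Start: 200 nM forked DNA + 2 mM ATP (final). TAMRA read, 2 reads 2 h apart.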

[10] = Validation screen for inhibitors of Lassa infection (AID 463096; calls by dose curve; further: on the % scale 0 is the no-effect control and ±100 the full control effect)
[11] = Validation screen for small molecules that induce DNA re-replication in MCF 10A normal breast cells (AID 463097); further: 0% is about no effect; nearly all actives have a fitted effect of over 60% in size
Procedure, shortened: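 Readout: Hoechst nuclear fluorescence intensity, 405 ex / 500-530 em, by scanning plate imager; re-replication scored as increase in nuclei with elevated DNA content. Cells exposed to compound 48 hr, 37 C, 5% CO2 beforehand.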

[12] = Quantitative high throughput screen for delayed death inhibitors of the malarial parasite plastid, 96 hour incubation (AID 488745);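 further: luciferase-expressing P. falciparum in erythrocytes at 2% hematocrit and 0.1% parasitemia; series mostly up to about 29 µM; on the % scale 0 is the no-effect control and ±100 the full control effect; nearly all actives have a fitted effect of over 70% in size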
Procedure, shortened: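 Readout is firefly luciferase luminescence from an integrated reporter in P. falciparum; lower signal marks inhibited growth. Cultures at 2% hematocrit and 0.1% parasitemia were treated with compound across two generations (96 h, 37 C, 5% CO2).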

[13] = Quantitative high throughput screen for delayed death inhibitors of the malarial parasite plastid, 48 hour incubation (AID 488752); further: on the % scale 0 is the no-effect control and ±100 the full control effect; nearly all actives have a fitted effect of over 65% in size
Procedure, shortened: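 First, compound was pinned into RPMI 1640 medium containing 0.5% Albumax. Next, reporter-parasite-infected erythrocytes were added to 2% hematocrit and 0.1% parasitemia. After 48 h at 37 C under 5% CO2, luciferase detection reagent was added and luminescence read.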

[14] = molecular target: M-phase phosphoprotein 8 (Homo sapiens) (UniProt Q99549); assay: qHTS Validation Assay for Inhibitors for MPP8 Chromodomain Interactions with Methylated Histone Tails (AID 488949);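 further: AlphaScreen signal from MPP8 chromodomain bound to biotinylated H3K9me3 peptide; top concentration of the series differs between compounds; on the % scale 0 is the no-effect control and ±100 the full control effect; nearly all actives have a fitted effect of over 55% in size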
Procedure, shortened: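 MPP8 (50 nM) was preincubated with biotinylated H3(1-18)K9me3 peptide (50 nM) in PBS pH 7.4, 0.01% Tween-20 for 30 min at room temperature, then with compounds for 30 min; binding was detected by AlphaScreen.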

[15] = molecular target: Transient receptor potential cation channel subfamily V member 1 (Homo sapiens) (UniProt Q8NER1); assay: HTS Assay for Compounds that Act as Enhancers of the Vanilloid Receptor 1 (AID 488979); further: 0% is about no effect
Procedure, shortened: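 TRPV1-expressing cells loaded with Fluo-8 calcium dye; compounds added and calcium influx read kinetically for 3 min (agonist phase), then capsaicin at EC20 added and read 2 min more for enhancement. Fluorescence ex 480/em 520 nm.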

[16] = molecular target: Thyrotropin receptor (Homo sapiens) (UniProt P16473); assay: qHTS Assay for Antagonists of the Thyroid Stimulating Hormone Receptor (AID 488980); further: series mostly up to about 58 µM; 0% is about no effect
Procedure, shortened: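 HEK293 cells transfected with human TSHR, suspended in HEPES-buffered HBSS with 70 uM RO 20-1724, were treated with compounds plus TSH at EC80 (4 nM final). cAMP was measured by competitive HTRF (cryptate anti-cAMP antibody, cAMP-d2 acceptor).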

[17] = molecular target: Thyrotropin-releasing hormone receptor (Homo sapiens) (UniProt P34981); assay: qHTS for Small Molecule Agonists and Allosteric Enhancers of Human TRH Receptor: Validation Screen for Agonists (AID 493127;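 active means calcium activation more than 3 SD above the typical response in the agonist read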;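 further: intracellular calcium rise by fluo-8 fluorescence before TRH EC20 addition; 0% is about no effect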); settings: TRH receptor agonist cell assay; at 2 µM; stronger effect = higher value
Procedure, shortened: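 Compounds are added by online pintool to dye-loaded TRHR cells while fluorescence is recorded every second. A rise in calcium signal during the agonist read marks activation; a later 10 nM TRH addition (EC20) serves the separate enhancer mode.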

[18] = molecular target: Galactokinase (Homo sapiens) (UniProt P51570); assay: qHTS Validation Assay for Inhibitors of Human Galactokinase (GALK) (AID 493189); further: 0% is about no effect
Procedure, shortened: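 GALK (5 nM) with 35 uM ATP and 100 uM galactose in HEPES pH8.0, MgCl2, NaCl, DTT, BSA; 1 h at room temperature. Residual ATP read by Kinase-Glo Plus luminescence after 10 min.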

[19] = molecular target: Voltage-gated inwardly rectifying potassium channel KCNH2 (Homo sapiens) (UniProt Q12809); assay: qHTS Assay for Small Molecule Inhibitors of the Human hERG Channel Activity (AID 588834);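 further: top concentration of the series differs between compounds; on the % scale 0 is the no-effect control and ±100 the full control effect; lower thallium flux fluorescence means stronger hERG block; nearly all actives have a fitted effect of over 50% in size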
Procedure, shortened: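 In hERG-transduced U2OS cells, dye-loaded for 1 hr at room temperature in dark, test compounds incubated 10 min at 37 °C before thallium stimulation. AC50 values derived by Hill modelling of concentration-response.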

[20] = tested on: Zika virus NS2B-NS3 protease; assay: Primary screen GU AMC qHTS for Zika virus inhibitors (AID 1347154);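 further: 0% = no-inhibitor control and -100% = no-enzyme control; nearly all actives have a fitted effect of over 70% in size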
Procedure, shortened: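 Unlinked Zika NS2B hydrophilic domain/NS3 protease domain noncovalent complex (25 nM final) in 10 mM Tris-HCl pH 8.0, 0.01% Tween 20, with AMC peptide substrate. Fluorescence (ex 340, em 450 nm) change over 15 min, room temperature; percent inhibition fitted to 4-parameter Hill equation.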

M-phase phosphoprotein 8 (Homo sapiens), sequence (Q99549 whole entry, looked up): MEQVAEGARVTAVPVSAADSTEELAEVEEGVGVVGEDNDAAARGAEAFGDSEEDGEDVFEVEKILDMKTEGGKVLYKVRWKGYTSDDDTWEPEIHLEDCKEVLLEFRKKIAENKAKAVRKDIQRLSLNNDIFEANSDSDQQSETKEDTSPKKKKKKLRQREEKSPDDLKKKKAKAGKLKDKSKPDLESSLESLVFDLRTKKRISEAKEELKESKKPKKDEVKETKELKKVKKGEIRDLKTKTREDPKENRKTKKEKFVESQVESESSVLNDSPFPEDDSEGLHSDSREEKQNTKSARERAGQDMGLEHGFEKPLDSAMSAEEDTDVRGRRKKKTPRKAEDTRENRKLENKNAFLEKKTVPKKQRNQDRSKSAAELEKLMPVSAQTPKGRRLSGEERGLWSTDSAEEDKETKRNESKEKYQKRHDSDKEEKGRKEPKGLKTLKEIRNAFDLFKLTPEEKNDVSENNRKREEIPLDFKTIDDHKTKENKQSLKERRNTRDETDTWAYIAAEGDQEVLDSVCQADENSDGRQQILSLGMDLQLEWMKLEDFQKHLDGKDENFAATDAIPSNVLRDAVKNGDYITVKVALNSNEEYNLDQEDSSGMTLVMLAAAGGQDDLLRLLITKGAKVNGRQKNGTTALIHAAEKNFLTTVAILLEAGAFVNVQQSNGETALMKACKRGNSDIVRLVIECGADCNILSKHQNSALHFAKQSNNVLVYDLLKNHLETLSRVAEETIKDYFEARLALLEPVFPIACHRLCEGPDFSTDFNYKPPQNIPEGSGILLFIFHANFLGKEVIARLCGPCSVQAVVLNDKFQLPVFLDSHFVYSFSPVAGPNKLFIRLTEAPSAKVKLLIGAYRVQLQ
Thyrotropin receptor (Homo sapiens), sequence (P16473 whole entry, looked up): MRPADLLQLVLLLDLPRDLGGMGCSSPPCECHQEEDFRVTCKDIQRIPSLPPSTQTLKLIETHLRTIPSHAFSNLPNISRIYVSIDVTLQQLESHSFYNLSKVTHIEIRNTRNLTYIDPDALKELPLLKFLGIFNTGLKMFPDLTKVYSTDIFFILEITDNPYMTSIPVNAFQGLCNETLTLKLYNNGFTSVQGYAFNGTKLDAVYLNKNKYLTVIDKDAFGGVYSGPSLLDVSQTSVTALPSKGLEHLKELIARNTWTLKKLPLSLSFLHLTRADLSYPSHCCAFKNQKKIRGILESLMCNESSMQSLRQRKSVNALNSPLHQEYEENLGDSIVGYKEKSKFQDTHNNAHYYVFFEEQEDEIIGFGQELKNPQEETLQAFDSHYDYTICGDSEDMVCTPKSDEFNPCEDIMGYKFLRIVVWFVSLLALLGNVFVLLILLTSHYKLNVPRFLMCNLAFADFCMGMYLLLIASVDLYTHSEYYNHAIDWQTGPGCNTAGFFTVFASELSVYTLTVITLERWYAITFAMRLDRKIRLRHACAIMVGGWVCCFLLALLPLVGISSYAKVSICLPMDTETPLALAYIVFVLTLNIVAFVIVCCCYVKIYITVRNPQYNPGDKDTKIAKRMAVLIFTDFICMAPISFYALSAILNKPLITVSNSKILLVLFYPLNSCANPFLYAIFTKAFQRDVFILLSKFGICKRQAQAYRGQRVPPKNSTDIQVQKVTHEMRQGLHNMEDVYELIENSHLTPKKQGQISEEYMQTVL
ATP-dependent DNA helicase Q1 (Homo sapiens), sequence (P46063 whole entry, looked up): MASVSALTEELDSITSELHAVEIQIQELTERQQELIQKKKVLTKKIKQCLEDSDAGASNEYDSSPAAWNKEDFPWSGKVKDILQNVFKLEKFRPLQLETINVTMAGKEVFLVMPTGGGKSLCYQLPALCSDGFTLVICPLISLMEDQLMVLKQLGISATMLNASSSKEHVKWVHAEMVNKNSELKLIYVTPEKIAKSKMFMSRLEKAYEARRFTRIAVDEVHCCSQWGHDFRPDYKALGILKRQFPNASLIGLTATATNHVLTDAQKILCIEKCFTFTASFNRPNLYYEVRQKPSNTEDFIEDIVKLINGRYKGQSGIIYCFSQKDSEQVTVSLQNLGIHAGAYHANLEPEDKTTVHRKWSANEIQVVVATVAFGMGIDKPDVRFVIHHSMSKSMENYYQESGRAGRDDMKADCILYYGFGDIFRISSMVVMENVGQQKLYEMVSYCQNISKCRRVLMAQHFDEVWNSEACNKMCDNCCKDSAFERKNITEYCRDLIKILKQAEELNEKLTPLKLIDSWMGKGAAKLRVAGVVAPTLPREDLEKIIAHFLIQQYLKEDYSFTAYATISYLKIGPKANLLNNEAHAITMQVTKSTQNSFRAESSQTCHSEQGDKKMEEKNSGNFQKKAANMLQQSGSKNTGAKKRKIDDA
Ferritin light chain (Equus caballus), sequence (P02791 2-175 limits assumed): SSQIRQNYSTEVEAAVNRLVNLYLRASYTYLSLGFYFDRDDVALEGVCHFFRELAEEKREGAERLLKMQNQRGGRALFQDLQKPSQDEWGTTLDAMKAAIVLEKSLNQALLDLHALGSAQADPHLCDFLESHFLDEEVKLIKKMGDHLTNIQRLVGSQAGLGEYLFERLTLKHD
Thyrotropin-releasing hormone receptor (Homo sapiens), sequence (P34981 whole entry, looked up): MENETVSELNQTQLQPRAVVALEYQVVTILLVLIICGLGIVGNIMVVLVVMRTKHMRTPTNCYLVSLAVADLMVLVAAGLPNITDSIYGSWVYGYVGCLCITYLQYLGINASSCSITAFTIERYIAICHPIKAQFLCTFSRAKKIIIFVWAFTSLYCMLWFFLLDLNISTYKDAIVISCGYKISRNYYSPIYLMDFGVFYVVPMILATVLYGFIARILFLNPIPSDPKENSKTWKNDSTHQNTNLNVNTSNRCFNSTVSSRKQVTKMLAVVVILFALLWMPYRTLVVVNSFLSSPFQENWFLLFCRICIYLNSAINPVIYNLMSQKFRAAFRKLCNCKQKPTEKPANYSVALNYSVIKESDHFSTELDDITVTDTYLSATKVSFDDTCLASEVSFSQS
Transient receptor potential cation channel subfamily V member 1 (Homo sapiens), sequence (Q8NER1 whole entry, looked up): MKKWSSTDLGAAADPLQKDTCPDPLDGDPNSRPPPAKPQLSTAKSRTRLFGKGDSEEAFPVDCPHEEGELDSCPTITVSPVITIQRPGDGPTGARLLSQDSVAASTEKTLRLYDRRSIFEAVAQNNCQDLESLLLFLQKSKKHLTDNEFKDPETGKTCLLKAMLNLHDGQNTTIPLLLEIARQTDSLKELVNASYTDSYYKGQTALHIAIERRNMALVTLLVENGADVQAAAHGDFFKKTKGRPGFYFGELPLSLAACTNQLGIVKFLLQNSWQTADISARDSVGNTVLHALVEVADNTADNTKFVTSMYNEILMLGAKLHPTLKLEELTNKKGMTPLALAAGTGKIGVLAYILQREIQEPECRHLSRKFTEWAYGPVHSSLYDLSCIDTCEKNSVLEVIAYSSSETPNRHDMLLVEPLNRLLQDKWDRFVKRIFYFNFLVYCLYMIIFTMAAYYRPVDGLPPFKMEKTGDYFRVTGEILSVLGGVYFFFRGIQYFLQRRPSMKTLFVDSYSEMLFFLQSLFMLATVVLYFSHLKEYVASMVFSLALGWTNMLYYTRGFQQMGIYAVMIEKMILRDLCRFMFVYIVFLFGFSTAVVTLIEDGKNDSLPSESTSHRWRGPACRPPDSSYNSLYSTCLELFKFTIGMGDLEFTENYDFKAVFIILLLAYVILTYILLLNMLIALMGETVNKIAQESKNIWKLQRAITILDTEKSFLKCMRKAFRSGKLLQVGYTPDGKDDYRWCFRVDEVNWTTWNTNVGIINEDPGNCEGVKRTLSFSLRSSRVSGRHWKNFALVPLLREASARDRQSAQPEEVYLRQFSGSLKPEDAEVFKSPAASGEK
Galactokinase (Homo sapiens), sequence (P51570 whole entry, looked up): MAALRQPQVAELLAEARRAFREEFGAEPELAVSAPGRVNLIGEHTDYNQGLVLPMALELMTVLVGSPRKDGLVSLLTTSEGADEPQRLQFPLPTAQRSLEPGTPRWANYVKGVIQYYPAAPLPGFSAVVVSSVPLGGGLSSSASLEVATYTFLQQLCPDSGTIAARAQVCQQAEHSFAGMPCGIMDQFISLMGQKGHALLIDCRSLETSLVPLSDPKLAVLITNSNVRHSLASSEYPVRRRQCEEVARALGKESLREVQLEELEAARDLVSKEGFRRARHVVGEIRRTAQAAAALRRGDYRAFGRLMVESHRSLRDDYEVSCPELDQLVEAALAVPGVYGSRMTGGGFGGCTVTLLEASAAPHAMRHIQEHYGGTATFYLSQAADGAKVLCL

COc1ccc2[nH]cc(CCN(C)C)c2c1
inactive: Potency [1] | Potency [2] | Potency [3] | Potency [4] | Potency [5] | outcome [6] | outcome [7] | Potency [8] | Potency [9] | Potency [10] | Potency [11] | Potency [12] | Potency [13] | Potency [14] | outcome [15] | outcome [16] | activation [17] 0.688% | outcome [18] | Potency [19] | Potency [20]
